Drawing on the supplement of paper PMC10723795, this text covers nucleolar normality score for 12 compounds.

Molecules are shown by their SMILES. ± gives the standard deviation of the averaged measurements.

The subject of the assay is RPE1. The assay can be described thus: nucleolar normality score relative to DMSO (fraction of DMSO control); RPE1 is a non-cancer human cell line; higher = more normal nucleoli (less nucleolar stress). The method, then: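 Selected screen hits were validated in hTERT lines (BJ5TA, CHON-002, RPE1) and cancer lines (DLD1, HCT116). Cells were immunostained for nucleolin and UBF and the nucleolar normality score was measured per field of view, with 4 fields per drug. Scores are normalized to each cell line's own DMSO control. Dose and time are not stated for this panel.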
The compound `CC(C)C[C@H](NC(=O)[C@H](CCc1ccccc1)NC(=O)CN1CCOCC1)C(=O)N[C@@H](Cc1ccccc1)C(=O)N[C@@H](CC(C)C)C(=O)[C@@]1(C)CO1` [Carfilzomib] displayed a nucleolar normality score of 0.501 ± 0.086.

In the case of `COc1cccc2c1C(=O)c1c(O)c3c(c(O)c1C2=O)C[C@@](O)(C(=O)CO)C[C@@H]3O[C@H]1C[C@H](N)[C@H](O)[C@H](C)O1` [Doxorubicin], the nucleolar normality score came out at 0.133 ± 0.011.

In turn, `CC(C)c1c2cc(-c3ccnc(NC4CCC(NC5CCOCC5)CC4)n3)ccc2nn1C` (configuration not stated) registered a nucleolar normality score of 0.462 ± 0.015.

Turning to `CC(C)n1nc(-c2ccc3oc(N)nc3c2)c2c(N)ncnc21` [Sapanisertib], the nucleolar normality score was found to be 0.405 ± 0.0078.

Turning to `C=CCNC1=C2C[C@@H](C)C[C@H](OC)[C@H](O)[C@@H](C)/C=C(\C)[C@H](OC(N)=O)[C@@H](OC)/C=C\C=C(/C)C(=O)NC(=CC1=O)C2=O`, the nucleolar normality score was determined as 0.296 ± 0.014.

For `CN1CC[C@H](c2c(O)cc(O)c3c(=O)cc(-c4ccccc4Cl)oc23)[C@H](O)C1` [Flavopiridol], the nucleolar normality score was found to be 0.254 ± 0.019.

`CC(C)c1cc(C(=O)N2Cc3ccc(CN4CCN(C)CC4)cc3C2)c(O)cc1O` [Onalespib] returned a nucleolar normality score of 0.289 ± 0.0093.

The compound `Cc1cnc(CNC(=O)c2c(=O)c3ccc(N4CCCN(C)CC4)nc3n3c2sc2ccccc23)cn1` had a nucleolar normality score of 0.277 ± 0.066.

In the case of `CN(C)CCNC(=O)c1cccn2c(=O)c3cc4ccccc4cc3nc12`, the nucleolar normality score amounted to 0.0724 ± 0.012.

For `CCc1cnn2c(NCc3ccc[n+]([O-])c3)cc(N3CCCC[C@H]3CCO)nc12` [Dinaciclib], the nucleolar normality score was determined as 0.268 ± 0.01.

As to `Cc1nc(-c2cn3c(n2)-c2ccc(-c4cnn(C(C)(C)C(N)=O)c4)cc2OCC3)n(C(C)C)n1` [Taselisib], the nucleolar normality score came out at 0.376 ± 0.0084.

Take `COC[C@H](NC(=O)c1cnc(C)s1)C(=O)N[C@@H](COC)C(=O)N[C@@H](Cc1ccccc1)C(=O)[C@@]1(C)CO1` [Oprozomib]: the nucleolar normality score was determined as 0.55 ± 0.037.
